Only some compounds are listed: those with a hit (about 10% of all), similar ones and a draw of the others.
FLuc inh: Firefly luciferase inhibition profiling of diverse chemical library using quantitative high-throughput screening; 76,000 tested, 2.5% active; Potency, µM (titrated, usually from 115 µM), hits mostly inhibitors; AID 1347043, 2019; Luciferin 4-monooxygenase (Photinus pyralis), P08659; purified P. pyralis luciferase, luminescence, biochemical; also: nearly all actives have a fitted effect of over 65% in size
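Biochemical qHTS: compound (6-point titration) added to 10uM D-luciferin plus 10uM ATP in Tris acetate pH 7.5 buffer with Mg, Tween-20 and BSA, then purified enzyme at 10nM; light output imaged.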
HEK cytotox: Cytotoxic Profiling in HEK 293 Cell Line of Diverse Libraries Using Quantitative High-Throughput Screening; HEK 293 viability, ATP luminescence (CellTiter-Glo), 48-72 h; 94,000 tested, 6.6% active; Potency, µM (doses to about 115 µM), without a hit: top-dose activity change, negative = cytotoxicity, most hits filed as inhibitors; AID 1345083, 2018; also: nearly all actives have a fitted effect of over 60% in size
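CellTiter-Glo luminescence (cellular ATP) was read after 48 or 72 hr of compound exposure at 37 degree Celsius. Cells were HEK 293 plated at 250 cells/well.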
hNpr1 antagonist: Natriuretic polypeptide receptor (hNpr1) antagonism - Primary qHTS; AID 1347048, 2019; Potency, µM (titrated, usually from 46.3 µM), for the others: at the top dose activity change, negative = inhibition, hits mostly inhibitors; HEK293 hNpr1 GloSensor cGMP, ANP-stimulated luminescence; 76,000 tested, 1.6% active; Atrial natriuretic peptide receptor 1 (Homo sapiens), P16066; calls by dose curve; also: nearly all actives have a fitted effect of over 60% in size
Target sequence (P16066 whole entry, looked up): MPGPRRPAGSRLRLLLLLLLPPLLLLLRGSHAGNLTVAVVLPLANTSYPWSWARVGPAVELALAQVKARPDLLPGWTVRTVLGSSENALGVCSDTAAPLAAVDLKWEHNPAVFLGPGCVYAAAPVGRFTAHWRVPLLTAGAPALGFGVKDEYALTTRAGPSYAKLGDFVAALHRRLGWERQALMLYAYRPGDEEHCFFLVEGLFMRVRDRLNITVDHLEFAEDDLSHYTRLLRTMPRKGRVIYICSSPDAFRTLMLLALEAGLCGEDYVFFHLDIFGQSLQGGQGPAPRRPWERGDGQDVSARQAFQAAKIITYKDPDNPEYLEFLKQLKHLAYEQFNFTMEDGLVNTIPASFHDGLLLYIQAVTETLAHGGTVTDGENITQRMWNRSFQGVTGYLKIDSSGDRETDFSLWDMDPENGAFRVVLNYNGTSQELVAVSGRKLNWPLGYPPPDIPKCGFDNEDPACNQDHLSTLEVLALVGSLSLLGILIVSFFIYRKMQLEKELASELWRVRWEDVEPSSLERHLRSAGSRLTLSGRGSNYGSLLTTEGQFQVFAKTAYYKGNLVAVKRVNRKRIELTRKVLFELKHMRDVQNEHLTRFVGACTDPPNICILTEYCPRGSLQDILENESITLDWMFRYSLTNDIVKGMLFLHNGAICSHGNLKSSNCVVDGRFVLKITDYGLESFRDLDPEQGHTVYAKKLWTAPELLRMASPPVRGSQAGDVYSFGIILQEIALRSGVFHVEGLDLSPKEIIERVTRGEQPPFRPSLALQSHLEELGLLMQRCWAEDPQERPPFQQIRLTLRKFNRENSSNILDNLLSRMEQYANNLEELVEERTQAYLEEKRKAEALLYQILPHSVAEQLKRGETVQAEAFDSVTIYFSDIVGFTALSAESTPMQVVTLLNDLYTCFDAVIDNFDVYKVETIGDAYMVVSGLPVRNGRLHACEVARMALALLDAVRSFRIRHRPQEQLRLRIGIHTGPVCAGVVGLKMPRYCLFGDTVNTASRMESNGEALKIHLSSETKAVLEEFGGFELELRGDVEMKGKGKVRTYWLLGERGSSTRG
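HEK293 cells stably expressing human Npr1 and cGMP GloSensor pGS-40F, loaded 2 h with 2% GloSensor reagent, given compound 30 min at room temperature. Luminescence read before and 20 min after 0.1 nM hNppA.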
3T3 cytotox: Cytotoxic Profiling in NIH 3T3 Cell Line of Diverse Libraries Using Quantitative High-Throughput Screening | NIH 3T3 viability, CellTiter-Glo ATP luminescence, 48-72 h | Potency, µM (highest dose often 96.7 µM), for the others: top-dose activity change, negative = cytotoxicity, most hits filed as inhibitors | 94,000 tested, 4.3% active | AID 1345082, 2018; also: nearly all actives have a fitted effect of over 55% in size
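Cytotoxicity is measured as loss of cellular ATP: NIH 3T3 cells (400/well) are exposed to compound for 48 or 72 hr at 37 °C, then CellTiter-Glo luminescence is imaged after 10 min at room temperature.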
GPT2 inhibitor: Primary qHTS assay for inhibitors of Glutamate pyruvate transaminase 2 (GPT2); 100,000 tested, 0.25% active; Potency, µM (series often up to 57.7 µM), without a hit: at the highest dose activity change, negative = inhibition, actives largely listed as inhibitors; Recombinant GPT2, coupled pyruvate oxidase/HRP Amplex Red fluorescence; also: nearly all actives have a fitted effect of over 60% in size
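GPT2 10ng/uL, a-KG 250uM, L-Ala 2mM, HEPES pH7.5 + 0.0001% Tween; 30 min RT. Then Amplex mix (PO/HRP/ThPP), 30 min RT dark, fluorescence. AOA 50uM used as positive control.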
Numbers without * were called inactive; i = inactive; ? = inconclusive; . = not tested or not shown; ! = not active in a repeat; [ ] = remark or other dose. Unless noted, calls follow the shape of the dose curve; as a rule, active = well fitted curve in the direction sought with a large enough effect; inconclusive = small, poorly fitted or top-dose-only effect, or another doubt; inactive = no such curve, though single readings can be large; an effect the other way counts as inactive or inconclusive. % is scaled to controls: 0 for no effect and ±100 for the full control effect; potency is read from the fitted curve at half-maximal effect.

SMILES | FLuc inh | HEK cytotox | hNpr1 antagonist | 3T3 cytotox | GPT2 inhibitor
O=C(c1cccc(F)c1)N1CC(Oc2cccc(-c3nc(-c4ccccc4)no3)c2)C1 | ? | ? | 5% | ? | -7%
Cc1ccc(C(=O)N2CCC3(CC2)CC(=O)c2ccc(Cl)cc2O3)cc1 | i | ? | ? | 35µM* | -33%
O=C(Nc1ccccc1)c1cnc2n1CCN(Cc1ccc3[nH]ccc3c1)CC2 | i | 100µM* | -2%[70.6 µM] | 89µM* | i
CCOCc1nc(C2CCCN(C(=O)NCCc3ccccc3)C2)no1 (stereo not drawn) | i | -4% | -4% | 1% | i
O=C(NCCc1ccccc1)N1CC(Oc2ccccc2-c2nc(-c3ccccc3)no2)C1 | ? | 22µM* | -5% | 28µM* | i
COc1ccc(Cn2c(=O)c(C(=O)Nc3ccccc3Cl)nc3cccnc32)cc1 | . | -11% | . | -9% | 3%
O=C(CCc1nc2ccccc2s1)N1CCC(c2noc(-c3ccncc3)n2)C1 (stereo not drawn) | i | ? | -13% | -23% | i
O=C1NC2(CCCN(CC3CC3)C2)Oc2ccccc21 (stereo not drawn) | i | -15%[172 µM] | 0%[70.6 µM] | -19%[138 µM] | 0%[88.5 µM]
COc1ccc(-c2noc([C@@H]3Cc4nc[nH]c4CN3C(=O)Nc3ccc(C)cc3)n2)cc1 | 18µM* | ? | ? | ? | ?
O=C(NCc1cccs1)C1CCCN(Cc2cccc(-c3cccs3)c2)C1 (stereo not drawn) | . | 45µM* | . | 40µM* | i
COCCCNC(=O)c1csc(N2CCN(c3ccccc3)CC2)n1 | i | ? | 2% | -7% | i
Cc1cnc(CC2CCN(C(=O)C(C)c3ccccc3)CC2)n1Cc1ccc(F)cc1 (stereo not drawn) | i | 35µM* | -3% | ? | -13%
COc1ccc(-c2onc(C)c2C(=O)NCCc2cccs2)cc1 | i | 35µM* | -14% | -31% | 1%
CCc1ccc(CNC(=O)c2ccc3c(c2)N(CC)C2CCCCN2C3=O)cc1 (stereo not drawn) | i | ? | 0% | ? | i
Cc1cc(=O)n(CC(=O)Nc2cccc(F)c2)c(N2CCc3ccccc3C2)n1 | i | ? | 2% | ? | 1%
COCc1ccc2c(c1)c(OC(C)(C)C(=O)NC1CC1)nn2CCC(C)C | i | ? | ? | ? | i
CN1C[C@@H]2CCCN3CCC[C@@H]([C@H]23)[C@H]1CCCC(=O)NCc1ccccc1 | i | -21% | 6% | -3% | i
O=C(c1cccc2[nH]ccc12)N1CCC2(CC1)CN(c1ncccn1)CC2CO (stereo not drawn) | i | -11% | 0% | -8% | -5%
COC(=O)c1ccc2nc(C[C@@H]3C[C@@H](C(C)C)[C@H](CNS(=O)(=O)c4ccccc4)C=C3C)[nH]c2c1 | i | 28µM* | -6% | 32µM* | -10%
CC1=C[C@@H](CNC(=O)C2CCCCC2)[C@H](C(C)C)C[C@H]1Cc1nc2ccccc2n1C | i | 32µM* | ? | 32µM* | ?
C1=C(c2nc(-c3ccncc3)cc3c2ccn3Cc2cccnc2)CCOC1 | i | ? | -3%[70.6 µM] | 22µM* | 2%[88.5 µM]
COc1ccc(-c2ccccc2)cc1N1C(=O)[C@@H]2C[C@H]1CN2C(=O)C1(N)CC1 | i | -7% | 0% | ? | -1%
CC1(C)[C@H](Cc2cc(COc3ccccc3)on2)C[C@@H]1NC1CCC1 | i | 35µM* | 3%[70.6 µM] | 32µM* | 1%[88.5 µM]
Cc1csc(NC(=O)c2nc(C(O)c3cccc(O)c3)oc2C)n1 (stereo not drawn) | i | ? | ? | ? | ?
Cc1nc(-c2ccccc2)n(CC(=O)Nc2cccc(Cl)c2)c(=O)c1CCO | i | 25µM* | ? | ? | i
SMILES | FLuc inh | HEK cytotox | hNpr1 antagonist | 3T3 cytotox | GPT2 inhibitor
CN(C)CCN(C)[C@H]1[C@H](O)C[C@@H]2CC(C)(C)OC[C@]21O | . | ? | . | -6%[46.1 µM] | -8%[27.3 µM]
COc1ccc(CNC(=O)C[C@@H]2CCNC[C@@H]2Cc2cc(COc3ccccc3)on2)cc1 | i | ? | -24% | 25µM* | -2%
Cc1cc(C)cc(-c2ccc(CN)cc2)c1 | . | 28µM* | . | ? | i
c1ccc(CN2CCC(Nc3ncncn3)C2)cc1 (stereo not drawn) | i | -7% | -4% | -14% | -8%[11.5 µM]
COc1ccc(-c2cc(N3CCCC(NC(=O)c4ccccc4F)C3)n[nH]2)cc1 (stereo not drawn) | ? | ? | -17% | ? | ?
Cc1ccccc1C(=O)N1CCC(N2C(=O)c3c(c(C)nn3-c3ccccc3)C2C2CC2)C1 (stereo not drawn) | . | 28µM* | . | ? | .
CCN(CC)C(=O)C[C@@H]1CCNC[C@@H]1Cc1cc(CC2CCCCC2)on1 | i | 71µM* | 3%[70.6 µM] | 25µM* | -3%[88.5 µM]
COc1ccc(C2Cn3cnc(C(=O)N4CCC(C(=O)NCc5ccco5)CC4)c3CO2)cc1 (stereo not drawn) | i | 4% | -7% | i | i
FC(F)(F)c1cccc(-c2noc(-c3ccc(NCCN4CCOCC4)nc3)n2)c1 | ? | 11µM* | 11µM* | ? | i[11.5 µM]
N#Cc1cccc(CN2CCCC(c3nc4ccc(F)cc4c(=O)[nH]3)C2)c1 (stereo not drawn) | i | 45µM*! | -6% | ? | i
O=C1NC2(CCCN(Cc3ccc(OC(F)(F)F)cc3)C2)COc2ccccc21 (stereo not drawn) | i | ? | -7% | ? | i
O=C(C[C@@H]1CCNC[C@@H]1Cc1cc(COc2ccccc2)on1)NCc1cccs1 | i | ? | -13%[70.6 µM] | ? | -5%[88.5 µM]
COc1ccc(F)cc1-c1cccc(C(=O)NCCN[S+](C)(=O)[O-])c1 | . | -12% | . | -29% | i
CCCN1C(=O)CC[C@H]2CN(C(=O)c3cnc(C4CC4)[nH]c3=O)CC[C@H]21 | i | i | -15% | -1% | -2%
COc1ccccc1Nc1ccnc(N2CCC(NC(=O)c3ccc(C)cc3)CC2)n1 | . | ? | . | 40µM* | i
COC1CCN(C(=O)c2ccnc(-c3nnc4ccc(Nc5ccccc5)nn34)c2)CC1 | i | 89µM* | -1%[70.6 µM] | ? | -10%[88.5 µM]
COc1ccccc1N1CCN(C[C@@H]2C=C(C)[C@H](Cc3nnc(-c4cncn4C)o3)C[C@H]2C(C)C)CC1 | i | 13µM* | -14% | 35µM* | i
